What all share (assay): DAPPL (digital affinity profiling via proximity ligation, sequencing); 10 mM Tris-HCl pH 7.5, 50 mM NaCl, 1 mM DTT, 4% glycerol, room temperature, 30 min; GST-TFs on glutathione beads, 16-mer random dsDNA library, 0.1% formaldehyde crosslink after washing; high values mean tight binding
For one test, the target named is T1, FEV (Homo sapiens, UniProt Q99581 1-238).
T1 sequence: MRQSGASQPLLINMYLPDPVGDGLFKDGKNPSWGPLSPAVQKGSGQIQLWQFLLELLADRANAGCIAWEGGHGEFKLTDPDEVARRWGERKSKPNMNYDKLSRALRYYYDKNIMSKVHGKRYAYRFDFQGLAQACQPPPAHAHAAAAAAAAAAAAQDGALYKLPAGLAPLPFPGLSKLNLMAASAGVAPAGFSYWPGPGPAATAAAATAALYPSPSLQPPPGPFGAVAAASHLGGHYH
Conditions: protein: recombinant; tags: N-terminal GST; dsDNA, one strand shown. In short, it runs like this:
(§1)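 Human transcription factors fused to GST were expressed in yeast, captured on glutathione beads, given DNA barcodes and pooled with a GST-only negative control. Pools were incubated with 200 nmole of a 16-mer random double-stranded DNA library in Tris/NaCl/DTT/glycerol buffer at room temperature for 30 min. They were then washed, crosslinked with 0.1% formaldehyde, proximity-ligated (BsaI/T4 ligase, 1 h, 37 °C), PCR-amplified and sequenced on an Illumina NextSeq500. Binding signal is each 6-mer's read frequency for a factor divided by its frequency for the GST control.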

Another test has as its target ETV5 (Homo sapiens, UniProt P41161 1-510). The note with it: protein: recombinant; tags: N-terminal GST; dsDNA, one strand shown. In short, it runs like this:
as §1

For a further test, the target named is HSF1 (Homo sapiens, UniProt Q00613 1-529). Conditions: protein: recombinant; tags: N-terminal GST; chain copies: 3; dsDNA, one strand shown. A digest of the protocol:
as §1

The next test concerns the target T2, SPIC (Homo sapiens, UniProt Q8N5J4 1-248).
T2 sequence: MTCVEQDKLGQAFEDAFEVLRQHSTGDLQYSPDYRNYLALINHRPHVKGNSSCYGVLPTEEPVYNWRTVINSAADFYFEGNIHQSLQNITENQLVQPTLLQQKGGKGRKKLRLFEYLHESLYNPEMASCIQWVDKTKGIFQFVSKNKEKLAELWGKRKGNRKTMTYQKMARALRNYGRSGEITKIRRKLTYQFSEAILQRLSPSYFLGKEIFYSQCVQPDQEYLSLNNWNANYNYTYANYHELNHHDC
The note with it: protein: recombinant; tags: N-terminal GST; dsDNA, one strand shown. In short, it runs like this:
as §1

A further test has as its target ELF4 (Homo sapiens, UniProt Q99607 1-663). Conditions: protein: recombinant; tags: N-terminal GST; dsDNA, one strand shown. In short, it runs like this:
as §1

The target of the next test is T3, ELK4 (Homo sapiens, UniProt P28324-2 1-405).
T3 sequence: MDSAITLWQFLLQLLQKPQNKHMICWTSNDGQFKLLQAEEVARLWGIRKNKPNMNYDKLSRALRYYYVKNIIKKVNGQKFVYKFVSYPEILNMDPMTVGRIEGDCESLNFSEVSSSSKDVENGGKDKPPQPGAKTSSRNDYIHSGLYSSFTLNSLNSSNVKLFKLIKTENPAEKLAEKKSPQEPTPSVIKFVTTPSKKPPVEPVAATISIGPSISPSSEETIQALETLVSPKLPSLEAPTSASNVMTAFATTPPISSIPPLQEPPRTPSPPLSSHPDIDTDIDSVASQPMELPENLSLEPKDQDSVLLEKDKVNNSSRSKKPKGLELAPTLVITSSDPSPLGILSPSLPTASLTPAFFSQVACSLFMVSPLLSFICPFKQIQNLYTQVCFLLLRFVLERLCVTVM
Conditions: protein: recombinant; tags: N-terminal GST; dsDNA, one strand shown. In short, it runs like this:
as §1

The target of another test is T4, ETV2 (Homo sapiens, UniProt O00321 1-342).
T4 sequence: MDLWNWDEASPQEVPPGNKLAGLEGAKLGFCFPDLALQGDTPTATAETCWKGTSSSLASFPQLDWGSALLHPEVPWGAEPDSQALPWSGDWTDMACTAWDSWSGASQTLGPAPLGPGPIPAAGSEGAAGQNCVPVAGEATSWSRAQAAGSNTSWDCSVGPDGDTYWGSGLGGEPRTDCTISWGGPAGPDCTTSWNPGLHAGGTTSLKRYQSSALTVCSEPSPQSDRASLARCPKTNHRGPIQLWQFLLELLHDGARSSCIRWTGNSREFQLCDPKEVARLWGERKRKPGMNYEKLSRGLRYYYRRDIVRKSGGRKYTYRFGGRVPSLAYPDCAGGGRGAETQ
Conditions: protein: recombinant; tags: N-terminal GST; dsDNA, one strand shown. In short, it runs like this:
as §1

For another test, the target named is T5, ELF3 (Homo sapiens, UniProt P78545 1-371).
T5 sequence: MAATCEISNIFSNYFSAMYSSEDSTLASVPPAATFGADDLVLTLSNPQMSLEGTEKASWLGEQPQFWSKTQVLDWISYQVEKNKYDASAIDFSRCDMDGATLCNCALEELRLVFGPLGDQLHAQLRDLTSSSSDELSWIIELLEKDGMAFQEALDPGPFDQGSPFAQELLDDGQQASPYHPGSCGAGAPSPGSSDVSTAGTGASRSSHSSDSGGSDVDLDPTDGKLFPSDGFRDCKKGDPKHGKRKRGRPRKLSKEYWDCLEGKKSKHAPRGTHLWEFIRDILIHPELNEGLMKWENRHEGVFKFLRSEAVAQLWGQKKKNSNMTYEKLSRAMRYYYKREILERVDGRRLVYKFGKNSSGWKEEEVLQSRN
Conditions: protein: recombinant; tags: N-terminal GST; dsDNA, one strand shown. In short, it runs like this:
as §1

For the next test, the target named is ETV1 (Homo sapiens, UniProt P50549 1-477). The note with it: protein: recombinant; tags: N-terminal GST; dsDNA, one strand shown. A digest of the protocol: as §1
Chain of ETV1 (P50549 whole entry): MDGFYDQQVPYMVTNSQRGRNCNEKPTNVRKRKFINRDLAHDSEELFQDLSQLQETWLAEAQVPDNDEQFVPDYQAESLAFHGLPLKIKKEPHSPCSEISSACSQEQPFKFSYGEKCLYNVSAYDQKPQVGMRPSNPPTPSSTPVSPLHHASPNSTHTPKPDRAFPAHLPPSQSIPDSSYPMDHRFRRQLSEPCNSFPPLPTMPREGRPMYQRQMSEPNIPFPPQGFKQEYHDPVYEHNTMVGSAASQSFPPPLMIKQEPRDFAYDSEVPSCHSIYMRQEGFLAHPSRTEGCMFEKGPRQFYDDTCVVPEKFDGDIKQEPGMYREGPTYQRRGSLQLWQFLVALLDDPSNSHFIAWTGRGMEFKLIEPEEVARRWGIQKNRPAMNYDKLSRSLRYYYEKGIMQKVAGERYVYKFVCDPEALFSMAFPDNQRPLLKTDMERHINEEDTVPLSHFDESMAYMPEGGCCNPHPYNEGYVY

Chain of ETV5 (P41161 whole entry): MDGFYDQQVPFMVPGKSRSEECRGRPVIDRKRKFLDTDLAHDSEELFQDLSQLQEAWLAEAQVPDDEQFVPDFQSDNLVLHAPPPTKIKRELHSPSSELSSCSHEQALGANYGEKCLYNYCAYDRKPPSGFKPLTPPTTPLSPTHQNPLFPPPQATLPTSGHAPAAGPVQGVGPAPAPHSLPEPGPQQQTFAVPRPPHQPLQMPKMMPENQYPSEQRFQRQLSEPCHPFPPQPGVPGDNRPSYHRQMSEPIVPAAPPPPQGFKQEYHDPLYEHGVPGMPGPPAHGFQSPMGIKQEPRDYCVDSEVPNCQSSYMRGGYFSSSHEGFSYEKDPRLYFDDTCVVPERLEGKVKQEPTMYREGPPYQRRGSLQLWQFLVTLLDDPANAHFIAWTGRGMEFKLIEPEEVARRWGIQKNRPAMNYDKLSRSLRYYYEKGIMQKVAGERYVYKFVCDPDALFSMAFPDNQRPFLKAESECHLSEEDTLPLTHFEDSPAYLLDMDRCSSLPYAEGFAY
Chain of ELF4 (Q99607 whole entry): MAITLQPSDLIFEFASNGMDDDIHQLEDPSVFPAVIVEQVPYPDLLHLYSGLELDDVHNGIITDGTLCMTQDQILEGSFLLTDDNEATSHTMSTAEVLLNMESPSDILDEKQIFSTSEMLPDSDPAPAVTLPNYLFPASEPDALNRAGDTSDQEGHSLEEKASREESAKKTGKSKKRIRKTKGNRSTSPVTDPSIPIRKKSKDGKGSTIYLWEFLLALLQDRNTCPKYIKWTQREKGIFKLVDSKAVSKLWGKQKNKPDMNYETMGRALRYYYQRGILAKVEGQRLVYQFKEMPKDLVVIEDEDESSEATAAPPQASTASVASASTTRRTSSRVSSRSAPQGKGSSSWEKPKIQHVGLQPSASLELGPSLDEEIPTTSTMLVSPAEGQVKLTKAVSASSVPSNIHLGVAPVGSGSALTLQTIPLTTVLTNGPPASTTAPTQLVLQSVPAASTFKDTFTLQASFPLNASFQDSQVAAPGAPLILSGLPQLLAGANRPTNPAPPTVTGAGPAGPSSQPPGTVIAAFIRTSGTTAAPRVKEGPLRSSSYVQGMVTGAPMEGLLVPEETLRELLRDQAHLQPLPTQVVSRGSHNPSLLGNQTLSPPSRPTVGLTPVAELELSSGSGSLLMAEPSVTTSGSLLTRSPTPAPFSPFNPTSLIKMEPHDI
Chain of HSF1 (Q00613 whole entry): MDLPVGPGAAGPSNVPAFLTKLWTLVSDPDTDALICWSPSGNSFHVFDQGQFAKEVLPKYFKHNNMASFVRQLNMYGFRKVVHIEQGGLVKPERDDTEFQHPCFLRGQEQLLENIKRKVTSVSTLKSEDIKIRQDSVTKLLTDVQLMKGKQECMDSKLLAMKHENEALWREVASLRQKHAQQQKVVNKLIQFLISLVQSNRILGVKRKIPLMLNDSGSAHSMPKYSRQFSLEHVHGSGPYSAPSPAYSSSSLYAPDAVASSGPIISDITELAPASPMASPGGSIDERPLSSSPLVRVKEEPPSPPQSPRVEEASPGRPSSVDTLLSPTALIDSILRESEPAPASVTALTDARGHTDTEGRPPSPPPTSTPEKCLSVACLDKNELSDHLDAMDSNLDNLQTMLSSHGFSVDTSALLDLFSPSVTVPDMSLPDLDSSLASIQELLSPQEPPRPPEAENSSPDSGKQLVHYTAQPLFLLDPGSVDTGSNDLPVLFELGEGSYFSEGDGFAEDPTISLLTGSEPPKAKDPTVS

For CACTGG, the binding signal was 1.07 fold enrichment (6-mer frequency, TF over GST control) with FEV; 1.13 fold enrichment (6-mer frequency, TF over GST control) with ETV5; 1.16 fold enrichment (6-mer frequency, TF over GST control) in the test with HSF1; 1.24 fold enrichment (6-mer frequency, TF over GST control) with SPIC; 1.04 fold enrichment (6-mer frequency, TF over GST control) in the test with ELF4; 1.05 fold enrichment (6-mer frequency, TF over GST control) in the test with ELK4. In addition, the binding signal is 1.22 fold enrichment (6-mer frequency, TF over GST control) with ETV2; 1.11 fold enrichment (6-mer frequency, TF over GST control) with ELF3; 1.22 fold enrichment (6-mer frequency, TF over GST control) with ETV1.

Regarding GCGTTC, the binding signal in the test with FEV was 1.07 fold enrichment (6-mer frequency, TF over GST control); with ETV5, 1.17 fold enrichment (6-mer frequency, TF over GST control); in the test with HSF1, 1.1 fold enrichment (6-mer frequency, TF over GST control); in the test with SPIC, 1.11 fold enrichment (6-mer frequency, TF over GST control); with ELF4, 1.1 fold enrichment (6-mer frequency, TF over GST control); in the test with ELK4, 1.02 fold enrichment (6-mer frequency, TF over GST control). In addition, the binding signal in the test with ETV2 is 1.23 fold enrichment (6-mer frequency, TF over GST control); with ELF3, 1.15 fold enrichment (6-mer frequency, TF over GST control); in the test with ETV1, 1.28 fold enrichment (6-mer frequency, TF over GST control).

With CACGCG, the binding signal in the test with FEV was 1.16 fold enrichment (6-mer frequency, TF over GST control); with ETV5, 1.04 fold enrichment (6-mer frequency, TF over GST control); in the test with HSF1 it was 1.1 fold enrichment (6-mer frequency, TF over GST control); with SPIC it was 1.29 fold enrichment (6-mer frequency, TF over GST control); with ELF4 it was 1.2 fold enrichment (6-mer frequency, TF over GST control); with ELK4, 1.24 fold enrichment (6-mer frequency, TF over GST control). Besides, the binding signal is 1.18 fold enrichment (6-mer frequency, TF over GST control) with ETV2; 1.08 fold enrichment (6-mer frequency, TF over GST control) with ELF3; 1.09 fold enrichment (6-mer frequency, TF over GST control) in the test with ETV1.

Regarding GAAACT, the binding signal with FEV was 1.29 fold enrichment (6-mer frequency, TF over GST control); with ETV5 it was 1.28 fold enrichment (6-mer frequency, TF over GST control); with HSF1 it was 1.32 fold enrichment (6-mer frequency, TF over GST control); with SPIC it was 1.25 fold enrichment (6-mer frequency, TF over GST control); with ELF4, 1.24 fold enrichment (6-mer frequency, TF over GST control); in the test with ELK4, 1.14 fold enrichment (6-mer frequency, TF over GST control). In addition, the binding signal was 1.12 fold enrichment (6-mer frequency, TF over GST control) in the test with ETV2; 1.19 fold enrichment (6-mer frequency, TF over GST control) with ELF3; 1.27 fold enrichment (6-mer frequency, TF over GST control) in the test with ETV1.

In the case of CAGGAA, the binding signal is 1.51 fold enrichment (6-mer frequency, TF over GST control) in the test with FEV; 1.79 fold enrichment (6-mer frequency, TF over GST control) with ETV5; 1.04 fold enrichment (6-mer frequency, TF over GST control) with HSF1; 1.65 fold enrichment (6-mer frequency, TF over GST control) with SPIC; 1.52 fold enrichment (6-mer frequency, TF over GST control) in the test with ELF4; 1.37 fold enrichment (6-mer frequency, TF over GST control) with ELK4. Also, the binding signal is 1.6 fold enrichment (6-mer frequency, TF over GST control) with ETV2; 1.86 fold enrichment (6-mer frequency, TF over GST control) with ELF3; 1.74 fold enrichment (6-mer frequency, TF over GST control) in the test with ETV1.

Take TAGGAA: the binding signal in the test with FEV is 1.06 fold enrichment (6-mer frequency, TF over GST control); in the test with ETV5 it was 1.19 fold enrichment (6-mer frequency, TF over GST control); with HSF1, 1.11 fold enrichment (6-mer frequency, TF over GST control); with SPIC, 1.27 fold enrichment (6-mer frequency, TF over GST control); with ELF4 it was 1.09 fold enrichment (6-mer frequency, TF over GST control); with ELK4 it was 1.01 fold enrichment (6-mer frequency, TF over GST control). The binding signal in the test with ETV2 is 1.2 fold enrichment (6-mer frequency, TF over GST control); in the test with ELF3, 1.2 fold enrichment (6-mer frequency, TF over GST control); with ETV1 it was 1.13 fold enrichment (6-mer frequency, TF over GST control).

For the sequence GATGCC, the binding signal with FEV is 1.41 fold enrichment (6-mer frequency, TF over GST control); in the test with ETV5 it was 1.46 fold enrichment (6-mer frequency, TF over GST control); with HSF1, 1.08 fold enrichment (6-mer frequency, TF over GST control); with SPIC, 1.22 fold enrichment (6-mer frequency, TF over GST control); in the test with ELF4, 1.31 fold enrichment (6-mer frequency, TF over GST control); with ELK4, 1.42 fold enrichment (6-mer frequency, TF over GST control). For the same sequence, the binding signal in the test with ETV2 is 1.28 fold enrichment (6-mer frequency, TF over GST control); with ELF3, 1.4 fold enrichment (6-mer frequency, TF over GST control); with ETV1, 1.36 fold enrichment (6-mer frequency, TF over GST control).

As to AACTTG, the binding signal is 1.17 fold enrichment (6-mer frequency, TF over GST control) with FEV; 1.14 fold enrichment (6-mer frequency, TF over GST control) with ETV5; 1.09 fold enrichment (6-mer frequency, TF over GST control) with HSF1; 1.27 fold enrichment (6-mer frequency, TF over GST control) with SPIC; 1.28 fold enrichment (6-mer frequency, TF over GST control) in the test with ELF4; 1.11 fold enrichment (6-mer frequency, TF over GST control) with ELK4. For the same sequence, the binding signal was 1.12 fold enrichment (6-mer frequency, TF over GST control) with ETV2; 1.19 fold enrichment (6-mer frequency, TF over GST control) in the test with ELF3; 1.05 fold enrichment (6-mer frequency, TF over GST control) with ETV1.

For the origin of these results see article PMC7862700, “An all-to-all approach to the identification of sequence-specific readers for epigenetic DNA modifications on cytosine”.
